# A selection: hits, their analogues and other compounds. The true share with any hit is near 0.93%.
# CIT2 TOR yeast: modulators of CIT2-GFP expression in yeast, primary screen, S. cerevisiae, GFP fusion, multiplex flow cytometry, MLPCN library; S. cerevisiae CIT2-GFP strain, 3 h; 100 means same as DMSO wells; GFP response vs DMSO, % at 10 µM; 320,000 compounds, 0.065% hits; AID 2029, 2009;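 active means GFP response relative to DMSO above a set limit, near the screen mean plus 3 SD, cut at about 150% in these data; inconclusive means Fewer than 70 cells measured for a yeast strain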;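 further: ratio of well median GFP fluorescence to mean of DMSO wells on the plate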
# RPL19A TOR yeast: RPL19A-GFP expression modulators in yeast, primary screen, cell-based, S. cerevisiae, multiplex flow cytometry, MLPCN. AID 2025, 2009. percent response vs DMSO, % at 10 µM. S. cerevisiae RPL19A-GFP strain, 3 h; hits give low values. 330,000 compounds, 0.3% hits;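 active means percent response vs DMSO below 50%; inconclusive means fewer than 70 events counted for the yeast strain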;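 further: median channel GFP fluorescence of the barcoded RPL19A-GFP strain; lower means less RPL19A-GFP as with rapamycin TOR inhibition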
# AGP1 TOR yeast: modulators of AGP1-GFP expression in yeast TOR pathway, primary screen, cell-based, multiplex flow cytometry, S. cerevisiae, MLPCN library. 3 h; GFP as percent of DMSO wells. GFP response vs DMSO, % at 10 µM. 320,000 compounds, 0.02% hits. AID 2066, 2009;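 active means GFP response relative to DMSO above a set limit, near screen average plus 3 SD, cut at about 150% in these data; inconclusive means fewer than 70 cells counted for the yeast strain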;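 further: median GFP channel fluorescence of the gated AGP1 strain per well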
# MEP2-GFP yeast: modulators of MEP2-GFP levels in yeast, primary screen, S. cerevisiae, multiplex flow cytometry, MLPCN library; S. cerevisiae MEP2-GFP strain, 3 h; 100% = DMSO control level; GFP response vs DMSO, % at 10 µM; 330,000 compounds, 0.51% hits;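 active means GFP response versus DMSO above a set limit, roughly screen mean plus 3 SD, cut at about 180% in these data; inconclusive means fewer than 70 cells counted for a yeast strain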;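 further: median GFP fluorescence of the barcode-gated MEP2-GFP cells per well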
# LAP4 TOR yeast: modulators of LAP4-GFP expression in yeast, primary screen, S. cerevisiae, multiplex flow cytometry, MLPCN library; 3 h; median GFP as percent of DMSO wells; GFP response vs DMSO, % at 10 µM; 320,000 compounds, 0.34% hits; AID 2023, 2009;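 active means GFP response vs DMSO above a set limit, about the screen mean plus 3 SD, cut at about 150% in these data; inconclusive means under 70 cell events counted for the yeast strain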
# Numbers stand for hits; 0 = inactive; ? = inconclusive; - = no result shown; [ ] = another dose, or the depositor's remark.
SMILES,CIT2 TOR yeast,RPL19A TOR yeast,AGP1 TOR yeast,MEP2-GFP yeast,LAP4 TOR yeast
Cc1oc(-c2ccccc2F)nc1CN1CCC(C(=O)NCc2ccco2)CC1,?,0,0,202[may fluoresce violet],0
Cc1ccc2[nH]c3c(c2c1)CCNC3=O,0,0,0,177,0
Cc1onc(-c2ccccc2)c1C(=O)N1CCC(C)CC1,0,0,0,221,160
Cc1cc(NC(=O)c2ccno2)no1,156[may fluoresce green],0,0,0,0
Cc1cc(-c2n[nH]c(=S)n2/N=C/C=C/c2ccco2)n[nH]1,?,37[may fluoresce violet],?,396[may fluoresce violet],0
O=[N+]([O-])c1ccc(O)c(/C=N/n2cnc3ccccc32)c1,?,0,?,184[may fluoresce violet],0
O=C(NCc1ccccc1Br)C1CCCO1 (stereo not given),0,0,0,0,0
O=C(Nc1cc2c3c(c1)CC(=O)N3CCC2)c1ccccc1Br,0,0,0,0,0
O=C(COc1cc2oc(=O)c3c(c2cc1Cl)CCC3)Nc1ccc(CN2CCOCC2)cc1,0,0,0,0,0
CC1CN(C(=O)COC(=O)c2ccc(O)cc2)CC(C)O1 (stereo not given),?,23[may fluoresce violet],?,?,0
CCCn1c(N)c(C(=O)CSc2nncs2)c(=O)[nH]c1=O,0,0,0,0,0
Cc1ccc(SCC(=O)OCC(=O)N(C)CC(=O)Nc2ccccc2Cl)cc1C,0,0,0,0,0
N#CCCn1cc(CNC2CCC(O)CC2)c2ccccc21 (stereo not given),?,46[may fluoresce violet],?,245[may fluoresce violet],0
COc1ccc(/C=C2\C(=O)ON=C2c2ccccc2)cc1OC,0,0,0,0,0
Cc1ccccc1NC(=O)COC(=O)c1cc(=O)c2ccccc2o1,159,0,0,0,0
O=C(N/N=C/c1ccccc1)c1ccco1,0,0,0,0,0
COc1cccc(/C=C/C(=O)N2CCN(c3n[nH]c(=O)[nH]c3=O)CC2)c1OC,0,0,0,0,0
CCc1nnc(NC(=O)CSc2n[nH]c(-c3ccccc3O)n2)s1,0,0,0,0,155
Nc1ccc(-c2c3ccc(=O)cc-3oc3cc(O)ccc23)cc1C(=O)O,0,0,0,0,157
CN(CC(=O)Nc1ccc(F)c(F)c1)S(=O)(=O)c1cccs1,?,27[may fluoresce violet],?,?,?
Cc1c(C)c2ccc(OCC(=O)NCCCn3ccnc3)cc2oc1=O,0,48,0,0,0
O=[N+]([O-])c1ccc(O)c(/C=N/n2c(CO)nc3ccccc32)c1,0,0,0,0,0
CC(C)C(=O)Nc1nc(-c2ccc3c(c2)CCN3C(=O)C2CC2)cs1,?,22[may fluoresce violet],?,?,?
N#C/C(=C/c1ccc(N2CCCCCC2)o1)c1ccc(Cl)cc1,0,0,0,0,0
O=C(/C=C/c1cn(-c2ccccc2)nc1-c1cccc(Cl)c1)N1CCN(c2ccccn2)CC1,0,0,0,0,0
SMILES,CIT2 TOR yeast,RPL19A TOR yeast,AGP1 TOR yeast,MEP2-GFP yeast,LAP4 TOR yeast
CN(CCCNC(=O)c1cc2c(=O)[nH]c3ccccc3c2n1C)Cc1ccccc1,?,31[may fluoresce violet],?,0,0
Cc1ccc(NC(=O)COC(=O)c2cc(=O)c3ccccc3o2)c(Br)c1,0,0,0,0,0
Cc1noc(NC(=O)c2ccc(Cl)cc2)c1Cl,?,41[may fluoresce violet],?,0,0
CCN(CC)S(=O)(=O)c1ccc2c(c1)c(=O)c(C(=O)N1CCN(c3ccccn3)CC1)cn2C,?,0,?,211[may fluoresce violet],0
C/C(=N/NC(=O)CNC(=O)c1cccnc1)c1ccc([N+](=O)[O-])cc1,0,0,0,0,0
Cc1ccc(C)c(OCc2cc(C(=O)NC(C)c3cnn(C)c3)no2)c1 (stereo not given),?,25[may fluoresce violet],?,0,0
Cc1ccc(CSCC(=O)N2CCOCC2)cc1,?,0,?,236[may fluoresce violet],0
COc1ccc(CNc2nc(-c3cccnc3)nn2C(=O)c2ccco2)cc1,?,-,?,280[may fluoresce violet],0
CCOC(=O)N1CCN(c2cc(=O)n(C3CCCCC3)c(=O)[nH]2)CC1,?,0,?,266[may fluoresce violet],0
COC(=O)[C@@H](NC(=O)N1CCN(C(=O)C2COc3ccccc3O2)CC1)C(C)C (stereo not given in full),?,19[may fluoresce violet],?,0,0
Cc1ccc(-n2nc(C)c3c(C)c(CCC(=O)O)c(C)nc32)cc1,0,0,0,185,151
Nc1ccc(Sc2ccc([N+](=O)[O-])cc2)cc1,0,0,0,0,0
O=C(C1CCC1)N1CCc2cc(S(=O)(=O)NCC3COc4ccccc4O3)ccc21 (stereo not given),0,0,0,0,0
COc1ccc(C2CC(c3ccccc3)=NN2c2ccc(S(N)(=O)=O)cc2)cc1OC (stereo not given),0,0,0,0,0
CCc1nnc(NC(=O)COc2ccc3ccccc3c2)s1,?,48[may fluoresce violet],0,221[may fluoresce violet],0
CCc1cccc(N=c2c([N+](=O)[O-])nn(-c3ccc(Cl)cc3)n2O)c1,0,0,0,0,0
COc1cccc(C(=O)N2CCC(C(=O)NCc3ccc(C)cc3)CC2)c1,?,?,?,258[may fluoresce red and violet],0
Cc1nc(SCC(=O)N2CCCC2=O)nc(C)c1C,0,0,0,0,0
Cc1ccc(S(=O)(=O)/N=C(/Nc2ccc([N+](=O)[O-])cc2[N+](=O)[O-])c2ccccc2)cc1,0,0,0,0,0
CC(C)(C)NC(=O)C1CCN(S(=O)(=O)c2cccc3nsnc23)CC1,0,0,0,0,0
O=C(N/N=C/c1ccncc1)NC12CC3CC(CC(C3)C1)C2,0,0,0,0,0
COCCCNc1nc(N)c([N+](=O)[O-])c(Nc2cc(OC)ccc2OC)n1,0,0,0,0,0
COC(=O)c1cccc(-n2c(CCC(=O)O)ccc2-c2cccs2)c1,0,0,0,0,156.7
N#C/C(=C\c1ccc(N2CCOCC2)o1)c1ccccc1,0,0,0,0,0
CCc1nnc(NS(=O)(=O)c2ccc(N/C=C\C(=O)c3cccc(OC)c3)cc2)s1,?,0,?,270[may fluoresce violet],0
SMILES,CIT2 TOR yeast,RPL19A TOR yeast,AGP1 TOR yeast,MEP2-GFP yeast,LAP4 TOR yeast
O=C(CSc1ccccn1)N/N=C/c1cc([N+](=O)[O-])ccc1O,?,45[may fluoresce violet],?,277[may fluoresce violet],0
O=C(N/N=C/c1cccnc1)C(O)c1ccccc1 (stereo not given),0,0,0,0,0
CC1(C(=O)OCc2cc(=O)n3cc(Br)ccc3n2)CC1(Cl)Cl (stereo not given),0,0,0,0,164
Cc1onc(-c2ccccc2Cl)c1C(=O)N1CCC(Cc2ccccc2)CC1,?,27[may fluoresce violet],?,240[may fluoresce violet],0
CSc1nc(C)c(CCOCc2ccccc2)c(=O)[nH]1,?,0,?,233[may fluoresce violet],0
O=C(CCC(=O)N/N=C/c1cc(Cl)cc(Cl)c1O)NCc1ccccc1,?,0,0,363.9[may fluoresce violet],0

# High-throughput results deposited in PubChem BioAssay by NMMLSC.
